Source: PubChem BioAssay
Activity calls are given as the source filed them.

Columns and labels:
[1] = optical density shifts of acrAB sulA E. coli – strain DRC41, OD650, 48 h, E. coli filamentation inducer project, primary screen (AID 1152); details: higher = more signal, called active from +8 up or from −8 down;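 note: E. coli MC1000 strain DRC41 lacking acrAB efflux pump and sulA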
[2] = probe aLefty1 binding on compound microarray – biochemical, small-molecule microarray, 635/667 nm fluorescence, primary screen (AID 1153); details: higher = more signal;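 note: score merges spot fluorescence with signal-to-noise ratio from the scanned slide images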
[3] = plasmodial surface anion channel blockers, osmotic lysis – cell-based, P. falciparum Indochina, OD700, 1 h, primary screen (AID 1154); details: P. falciparum Indochina infected RBC osmotic lysis, higher = more signal, called active from +8 up or from −8 down
[4] = plasmodial surface anion channel blockers, osmotic lysis – cell-based, P. falciparum Indochina, OD700, 2 h, primary screen (AID 1155);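 note: lysis reports solute entry through the parasite surface anion channel PSAC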; details: P. falciparum Indochina infected erythrocytes, higher = more signal, called active from +8 up or from −8 down
[5] = changes in parasitized red cell lysis, either direction – P. falciparum Indochina, OD700, 3 h, PSAC antagonist project, primary screen (AID 1156); details: P. falciparum-infected erythrocytes, osmotic lysis, higher = more signal, called active from +8 up or from −8 down
[6] = plasmodial surface anion channel blockers, osmotic lysis – cell-based, P. falciparum Indochina, OD700, 18 h, primary screen (AID 1157); details: P. falciparum Indochina infected erythrocytes, osmotic lysis OD700, 18 h; higher = more signal, called active from +8 up or from −8 down
[7] = S6 kinase pathway phospho-S6 level changes – cell-based, A549, cytoblot, luminescence, serum-stimulated, primary screen (AID 1158); details: 5 h, higher = more signal;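 note: serum-stimulated A549 lung adenocarcinoma cells; signal is phosphorylated S6 detected by cytoblot immunostaining with HRP secondary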
[8] = molecular target: NADPH oxidase 2 (Homo sapiens) (UniProt P04839); test: compounds shifting NOX2 Amplex Red fluorescence – cell-based, HEK293-NOX2, PMA-stimulated, NOX inhibitor project, primary screen (AID 1159); details: 45 min, higher = more signal, called active from +8 up or from −8 down; note: test concentration not given here
[9] = molecular target: NADPH oxidase 4 (Homo sapiens) (UniProt Q9NPH5); test: compounds shifting NOX4 Amplex Red fluorescence – cell-based, HEK293-NOX4, tetracycline-induced, NOX inhibitor project, primary screen (AID 1160); details: HEK293-NOX4, Amplex Red H2O2 fluorescence, 45 min; higher = more signal, called active from +8 up or from −8 down
[10] = molecular target: NADPH oxidase 5 (Homo sapiens) (UniProt Q96PH1); test: compounds shifting NOX5 Amplex Red fluorescence – cell-based, HEK293-NOX5, NOX inhibitor project, primary screen (AID 1161); details: HEK293-NOX5, ionomycin, 45 min, higher = more signal
[11] = compound effects on lung adenocarcinoma cell viability – A549, calcein-AM fluorescence, 48 h, basal, profiling panel (AID 1162); details: higher = more signal; note: test concentration not given here
[12] = compound effects on differentiated 3T3-L1 adipocyte viability – cell-based, 3T3-L1 adipocytes, calcein-AM fluorescence, 48 h, basal, profiling panel (AID 1163); details: 3T3-L1 adipocytes viability, higher = more signal; note: test concentration not given here
[13] = compound effects on hepatocellular carcinoma cell viability – HepG2, calcein-AM fluorescence, 48 h, basal, profiling panel (AID 1164); details: higher = more signal; note: test concentration not given here
[14] = compound effects on multiple myeloma cell viability – MM1S, calcein-AM fluorescence, 48 h, basal, profiling panel (AID 1165); details: higher = more signal;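 note: viability of MM1S multiple myeloma cells under basal unstimulated conditions; test concentration not given here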
[15] = calcein-AM signal in unstimulated myeloma cells – cell-based, calcein-AM fluorescence, 48 h, PK04 Diversity Set, profiling panel (AID 1166); details: RPMI8226 myeloma viability, higher = more signal;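 note: cells grown under basal conditions without added stimulus; test concentration not given here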
[16] = JC-1 mitochondrial signal, unstimulated HepG2 cells – cell-based, JC-1 fluorescence, 24 h, 100 nL compound, profiling panel (AID 1167); details: HepG2 mitochondrial potential, higher = more signal; note: test concentration not given here
[17] = JC-1 mitochondrial signal, unstimulated adipocytes – cell-based, JC-1 fluorescence, 3T3-L1 adipocytes, 24 h, 100 nL compound, profiling panel (AID 1168); details: JC-1 mitochondrial fluorescence, higher = more signal, called active from +8 up or from −8 down; note: test concentration not given here
[18] = JC-1 mitochondrial signal, unstimulated myeloma cells – cell-based, JC-1 fluorescence, RPMI8226, 24 h, 100 nL compound, profiling panel (AID 1169); details: JC-1 mitochondrial potential fluorescence, higher = more signal; note: test concentration not given here
[19] = JC-1 mitochondrial signal, unstimulated MM1S myeloma – cell-based, JC-1 fluorescence, 24 h, 100 nL compound, profiling panel (AID 1170); details: MM1S mitochondrial potential, higher = more signal; note: test concentration not given here
[20] = resazurin metabolic signal in A549 cells – cell-based, resazurin fluorescence, 24 h, PK04 Diversity Set, profiling panel (AID 1171); details: A549 viability, higher = more signal, called active from +8 up or from −8 down; note: test concentration not given here

Sequence of NADPH oxidase 5 (Homo sapiens) (Q96PH1 whole entry, looked up): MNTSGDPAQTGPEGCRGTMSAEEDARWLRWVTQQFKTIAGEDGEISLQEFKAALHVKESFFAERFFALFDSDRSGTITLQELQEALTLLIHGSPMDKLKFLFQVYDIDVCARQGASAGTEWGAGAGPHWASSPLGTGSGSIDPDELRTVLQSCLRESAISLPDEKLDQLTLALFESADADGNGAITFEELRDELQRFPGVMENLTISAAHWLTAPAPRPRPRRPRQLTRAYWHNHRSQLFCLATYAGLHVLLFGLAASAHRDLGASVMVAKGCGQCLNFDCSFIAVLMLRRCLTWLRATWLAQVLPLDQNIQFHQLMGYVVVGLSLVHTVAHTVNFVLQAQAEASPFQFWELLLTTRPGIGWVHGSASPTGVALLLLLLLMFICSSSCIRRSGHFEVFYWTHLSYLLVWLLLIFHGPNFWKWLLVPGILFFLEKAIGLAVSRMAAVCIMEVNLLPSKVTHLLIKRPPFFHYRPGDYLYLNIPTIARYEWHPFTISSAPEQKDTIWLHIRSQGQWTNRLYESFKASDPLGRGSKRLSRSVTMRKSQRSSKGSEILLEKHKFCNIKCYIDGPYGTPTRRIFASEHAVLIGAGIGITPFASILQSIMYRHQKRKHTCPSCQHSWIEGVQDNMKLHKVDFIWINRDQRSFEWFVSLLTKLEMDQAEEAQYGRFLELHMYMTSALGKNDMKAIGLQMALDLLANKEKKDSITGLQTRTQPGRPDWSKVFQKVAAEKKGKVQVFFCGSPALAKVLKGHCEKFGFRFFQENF
Sequence of NADPH oxidase 2 (Homo sapiens) (P04839 whole entry, looked up): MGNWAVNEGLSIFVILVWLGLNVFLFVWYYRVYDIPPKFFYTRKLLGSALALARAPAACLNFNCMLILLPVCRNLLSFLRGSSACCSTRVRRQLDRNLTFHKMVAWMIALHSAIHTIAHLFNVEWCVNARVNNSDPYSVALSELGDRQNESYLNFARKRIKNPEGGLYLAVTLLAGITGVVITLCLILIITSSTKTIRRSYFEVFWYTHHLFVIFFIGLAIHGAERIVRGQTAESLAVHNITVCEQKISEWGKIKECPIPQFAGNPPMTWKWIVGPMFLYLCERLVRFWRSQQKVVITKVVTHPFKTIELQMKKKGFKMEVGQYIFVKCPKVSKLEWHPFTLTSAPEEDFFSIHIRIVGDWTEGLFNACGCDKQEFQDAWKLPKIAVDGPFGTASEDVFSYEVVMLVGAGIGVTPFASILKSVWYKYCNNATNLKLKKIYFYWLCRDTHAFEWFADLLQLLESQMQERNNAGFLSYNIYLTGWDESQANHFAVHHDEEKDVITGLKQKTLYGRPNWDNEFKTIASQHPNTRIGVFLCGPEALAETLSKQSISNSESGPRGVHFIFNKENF
Sequence of NADPH oxidase 4 (Homo sapiens) (Q9NPH5 whole entry, looked up): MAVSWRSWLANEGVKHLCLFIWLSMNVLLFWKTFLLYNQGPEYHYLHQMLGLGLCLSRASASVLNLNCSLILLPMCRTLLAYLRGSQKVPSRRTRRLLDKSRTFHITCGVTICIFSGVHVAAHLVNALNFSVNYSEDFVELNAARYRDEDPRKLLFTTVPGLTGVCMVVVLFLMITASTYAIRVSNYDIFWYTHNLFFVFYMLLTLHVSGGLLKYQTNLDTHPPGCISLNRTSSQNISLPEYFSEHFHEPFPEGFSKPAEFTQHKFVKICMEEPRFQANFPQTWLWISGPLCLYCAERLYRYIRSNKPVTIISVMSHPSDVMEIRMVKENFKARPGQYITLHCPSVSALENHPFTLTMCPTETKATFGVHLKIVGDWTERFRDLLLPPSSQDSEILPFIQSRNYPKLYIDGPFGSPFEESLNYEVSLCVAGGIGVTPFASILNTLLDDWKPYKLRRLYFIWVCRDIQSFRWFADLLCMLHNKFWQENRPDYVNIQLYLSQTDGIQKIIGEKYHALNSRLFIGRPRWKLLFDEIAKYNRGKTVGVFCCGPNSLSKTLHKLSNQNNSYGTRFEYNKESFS

## CN1C(=O)C2C=CC(C(O)COCc3ccccc3)N(Nc3ccccc3)C2C1=O (stereo not given)
[1]
  z-score: -0.75 (inactive)
[2]
  composite z-score: 0.167
[3]
  z-score: 0.625 (inactive)
[4]
  z-score: 0.167 (inactive)
[5]
  z-score: -0.225 (inactive)
[6]
  z-score: 0.63 (inactive)
[7]
  z-score: -1.01
[8]
  z-score: -2.32 (inactive)
[9]
  z-score: -4.03 (inactive)
[10]
  z-score: -2.63
[11]
  z-score: -0.115
[12]
  z-score: -1.24
[13]
  z-score: -0.465
[14]
  z-score: 0.225
[15]
  z-score: 0.192
[16]
  z-score: -1.05
[17]
  z-score: 0.0756 (inactive)
[18]
  z-score: -0.0145
[19]
  z-score: -0.178
[20]
  z-score: 0.105 (inactive)

## CC(C)c1ccc(NN2C(C(O)c3ccccn3)C=CC3C(=O)N(c4ccccc4)C(=O)C32)cc1 (stereo not given)
[1]
  z-score: -0.701 (inactive)
[2]
  composite z-score: 0.595
[3]
  z-score: 7.66 (inactive)
[4]
  z-score: 1.4 (inactive)
[5]
  z-score: 2.42 (inactive)
[6]
  z-score: 1.64 (inactive)
[7]
  z-score: -0.336
[8]
  z-score: -1.2 (inactive)
[9]
  z-score: -3.57 (inactive)
[10]
  z-score: -3.05
[11]
  z-score: -0.381
[12]
  z-score: -0.696
[13]
  z-score: -0.293
[14]
  z-score: 0.741
[15]
  z-score: -0.712
[16]
  z-score: -0.357
[17]
  z-score: -1.17 (inactive)
[18]
  z-score: -0.597
[19]
  z-score: -0.729
[20]
  z-score: -0.943 (inactive)

## CN(C)CCCCCCNC(=O)[C@@H]1C[C@@H]2C(=O)NCC(=O)N2[C@@H]1c1ccc(O)cc1
[1]
  z-score: -0.407 (inactive)
[2]
  composite z-score: 0.298
[3]
  z-score: 0.755 (inactive)
[4]
  z-score: -0.296 (inactive)
[5]
  z-score: 0.794 (inactive)
[6]
  z-score: -0.114 (inactive)
[7]
  z-score: -0.341
[8]
  z-score: -0.289 (inactive)
[9]
  z-score: 0.12 (inactive)
[10]
  z-score: 0.524
[11]
  z-score: -0.627
[12]
  z-score: 0.5
[13]
  z-score: -0.963
[14]
  z-score: -0.539
[15]
  z-score: 0.71
[16]
  z-score: -1.16
[17]
  z-score: -0.782 (inactive)
[18]
  z-score: 0.3
[19]
  z-score: 0.216
[20]
  z-score: -0.898 (inactive)

## O=C1c2ccccc2[C@](Cc2ccccc2I)(C(=O)NCC(F)(F)F)[C@H](c2ccc(CO)cc2)N1Cc1ccccc1
[1]
  z-score: 0.131 (inactive)
[2]
  composite z-score: -0.229
[3]
  z-score: 2.39 (inactive)
[4]
  z-score: 0.111 (inactive)
[5]
  z-score: 0.369 (inactive)
[6]
  z-score: 0.278 (inactive)
[7]
  z-score: -0.261
[8]
  z-score: 0.738 (inactive)
[9]
  z-score: -0.16 (inactive)
[10]
  z-score: 1.14
[11]
  z-score: 0.535
[12]
  z-score: 0.489
[13]
  z-score: 0.43
[14]
  z-score: -0.441
[15]
  z-score: -1.67
[16]
  z-score: -0.0706
[17]
  z-score: -0.0813 (inactive)
[18]
  z-score: -0.332
[19]
  z-score: -0.645
[20]
  z-score: 1.1 (inactive)

## N#Cc1ccc(NN2C(C(O)c3ccccc3)C=CC3C(=O)N(c4ccccc4)C(=O)C32)cc1 (stereo not given)
[1]
  z-score: -1.28 (inactive)
[2]
  composite z-score: 0.0077
[3]
  z-score: 9.06 (active)
[4]
  z-score: 0.611 (inactive)
[5]
  z-score: 1.65 (inactive)
[6]
  z-score: 0.58 (inactive)
[7]
  z-score: -0.823
[8]
  z-score: -2.08 (inactive)
[9]
  z-score: -5.5 (inactive)
[10]
  z-score: -3.44
[11]
  z-score: -1.14
[12]
  z-score: -0.173
[13]
  z-score: 0.216
[14]
  z-score: -0.861
[15]
  z-score: -0.32
[16]
  z-score: -0.782
[17]
  z-score: -0.182 (inactive)
[18]
  z-score: 0.0989
[19]
  z-score: 0.976
[20]
  z-score: -0.331 (inactive)

## CCN(CC)c1ccc(N2CC=CC34O[C@@H]5/C=C\CCCOC(=O)C5[C@H]3C(=O)N(CCCCCO)[C@@H]4C2=O)cc1 (stereo not given in full)
[1]
  z-score: -1.06 (inactive)
[2]
  composite z-score: -0.0479
[3]
  z-score: 1.03 (inactive)
[4]
  z-score: 0.0039 (inactive)
[5]
  z-score: -0.656 (inactive)
[6]
  z-score: -0.28 (inactive)
[7]
  z-score: -0.486
[8]
  z-score: 0.516 (inactive)
[9]
  z-score: -0.21 (inactive)
[10]
  z-score: 1.41
[11]
  z-score: 0.147
[12]
  z-score: 0.184
[13]
  z-score: 0.481
[14]
  z-score: -0.459
[15]
  z-score: -0.711
[16]
  z-score: -0.589
[17]
  z-score: -0.267 (inactive)
[18]
  z-score: 0.0223
[19]
  z-score: 0.515
[20]
  z-score: 0.0257 (inactive)

## COC(=O)[C@@]1(Cc2ccc(F)cc2)[C@H]2c3cc(C(=O)N(C)C)n(CCSCCO)c3C[C@H]2CN1C(=O)c1ccccc1
[1]
  z-score: -0.683 (inactive)
[2]
  composite z-score: -0.0901
[3]
  z-score: 0.621 (inactive)
[4]
  z-score: -0.383 (inactive)
[5]
  z-score: -0.662 (inactive)
[6]
  z-score: 0.397 (inactive)
[7]
  z-score: -0.426
[8]
  z-score: 0.746 (inactive)
[9]
  z-score: -0.303 (inactive)
[10]
  z-score: -0.572
[11]
  z-score: -0.716
[12]
  z-score: -0.352
[13]
  z-score: 0.665
[14]
  z-score: -0.684
[15]
  z-score: -1.08
[16]
  z-score: -0.572
[17]
  z-score: -0.682 (inactive)
[18]
  z-score: -0.0796
[19]
  z-score: 0.172
[20]
  z-score: -0.0793 (inactive)

## COC(=O)[C@@]1(Cc2ccc(OC)cc2)[C@H]2c3cc(C(=O)N4CCCC4)n(CCc4ccc(O)c(OC)c4)c3C[C@H]2CN1C(=O)c1ccccc1
[1]
  z-score: -1.82 (inactive)
[2]
  composite z-score: 0.128
[3]
  z-score: 2.81 (inactive)
[4]
  z-score: 0.626 (inactive)
[5]
  z-score: 0.394 (inactive)
[6]
  z-score: 0.594 (inactive)
[7]
  z-score: 0.389
[8]
  z-score: -0.124 (inactive)
[9]
  z-score: -1.39 (inactive)
[10]
  z-score: -2.06
[11]
  z-score: -1.47
[12]
  z-score: 0.0048
[13]
  z-score: -0.0475
[14]
  z-score: -1.03
[15]
  z-score: -0.254
[16]
  z-score: -0.851
[17]
  z-score: -0.867 (inactive)
[18]
  z-score: -0.167
[19]
  z-score: -0.563
[20]
  z-score: 1.05 (inactive)

## O=C(Nc1cc(Br)ccc1C(=O)NCc1cccc(O)c1)c1ccccc1
[1]
  z-score: 1.41 (inactive)
[2]
  composite z-score: 0.388
[3]
  z-score: 17.5 (active)
[4]
  z-score: 4.24 (inactive)
[5]
  z-score: -0.222 (inactive)
[6]
  z-score: 2.17 (inactive)
[7]
  z-score: -0.645
[8]
  z-score: -1.57 (inactive)
[9]
  z-score: -1.69 (inactive)
[10]
  z-score: -1.3
[11]
  z-score: -1.71
[12]
  z-score: -0.318
[13]
  z-score: -2.25
[14]
  z-score: -3.11
[15]
  z-score: -2.49
[16]
  z-score: 0.386
[17]
  z-score: 5.49 (inactive)
[18]
  z-score: -0.226
[19]
  z-score: -1.12
[20]
  z-score: -0.326 (inactive)
